Bioassay records as filed in PubChem BioAssay.
Sampled rows, rich in hits. Any-hit rate of the full collection: about 3.5%.
TEAD-YAP block: TEAD-YAP interaction inhibition, primary screen, TEAD-YAP interaction inhibitor project, luminescence, HEK-TIYL cells; TEAD-Gal4/YAP UAS-luciferase luminescence; inhibition, % at 9.12 µM; 640,000 tested, 1.4% active; in the data active means inhibition above about 32%;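 further: 0% = median of test compound wells and 100% = reference inhibitor wells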
MITF inh: MITF inhibitors, primary screen, biochemical, AlphaScreen, human; inhibition, % at 2.6 µM; Microphthalmia-associated transcription factor (Homo sapiens), O75030; AlphaScreen MITF homodimerization, bead proximity signal; 650,000 tested, 0.91% active; in the data active means inhibition above about 50%;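 further: 0% = vehicle wells with protein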
GPR151 activ: activators of human GPR151, primary screen, cell-based, PathHunter beta-arrestin, luminescence. G-protein coupled receptor 151 (Homo sapiens), Q8TDV0. PathHunter beta-arrestin GPR151 cells. activation, % at 11.2 µM. 650,000 tested, 1% active; in the data active means activation above about 4.9%;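 further: 0% = median of compound wells and 100% = cells with positive control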
FBW7 activator: FBW7 E3 ligase activators, primary screen, biochemical, AlphaScreen, human; AID 1259310, 2017; F-box/WD repeat-containing protein 7 (Homo sapiens), Q969H0; normalized activity (activation), % at 26.1 µM; 650,000 tested, 0.13% active; AlphaScreen FBW7–phospho-cyclin E peptide binding, activator screen; in the data active means normalized activity above about 1.9%;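 further: purified mutant Fbw7 with reduced substrate affinity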
Target sequence (Q969H0 whole entry, looked up): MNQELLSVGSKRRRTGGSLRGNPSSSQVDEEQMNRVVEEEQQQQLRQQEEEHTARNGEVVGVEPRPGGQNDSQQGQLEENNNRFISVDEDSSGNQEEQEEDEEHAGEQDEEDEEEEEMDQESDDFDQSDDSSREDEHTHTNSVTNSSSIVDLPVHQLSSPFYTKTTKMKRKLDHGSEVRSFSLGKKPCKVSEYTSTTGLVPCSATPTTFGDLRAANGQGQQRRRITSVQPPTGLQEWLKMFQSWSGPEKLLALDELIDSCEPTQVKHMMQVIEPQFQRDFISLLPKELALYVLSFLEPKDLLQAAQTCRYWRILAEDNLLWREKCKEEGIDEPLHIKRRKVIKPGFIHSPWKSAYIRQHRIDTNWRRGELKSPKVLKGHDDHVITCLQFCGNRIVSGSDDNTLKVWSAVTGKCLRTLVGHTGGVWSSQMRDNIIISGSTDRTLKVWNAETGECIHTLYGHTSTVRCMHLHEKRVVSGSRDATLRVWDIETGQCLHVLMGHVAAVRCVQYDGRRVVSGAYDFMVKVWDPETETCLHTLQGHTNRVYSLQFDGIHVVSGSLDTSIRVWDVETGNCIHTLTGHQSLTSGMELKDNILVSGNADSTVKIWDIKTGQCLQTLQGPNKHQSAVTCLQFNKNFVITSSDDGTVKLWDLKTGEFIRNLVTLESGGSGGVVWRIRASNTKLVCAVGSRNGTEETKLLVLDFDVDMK
GPR151 conf act: GPR151 activators, triplicate retest, confirmation, cell-based, PathHunter beta-arrestin, luminescence | shares compounds with GPR151 activ | GPR151 PathHunter beta-arrestin cells, 90 min; % of EA-reagent control over plate median | activation, % at 11.2 µM | 6,700 tested, under 10 active;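 active means mean percent activation across replicates above the confirmation screen cutoff of 4.91%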
GPR119 ag: GPR119 activators in beta-arrestin cells, counter-screen for GPR151 activator project, cell-based, PathHunter beta-arrestin, luminescence, triplicate | 6,700 tested, 0.3% active | 90 min; 0 = compound-well median, 100 = enzyme-acceptor control | activation, % at 11.2 µM | shares compounds with GPR151 activ;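 active means mean percent activation in the counterscreen above 29.09%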;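 further: counterscreen on off-target GPR119 to flag nonselective hits from the GPR151 activator screen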
* marks the source's active call; other numbers are inactive results; . = not tested or not shown; ! = not active in a repeat.

SMILES | TEAD-YAP block | MITF inh | GPR151 activ | FBW7 activator | GPR151 conf act | GPR119 ag
CC(NC(=O)c1nn2c(C(F)(F)F)cc(-c3cccs3)nc2c1Cl)c1ccccc1 (stereo not given) | 4 | 9 | 1 | 1 | . | .
O=C(Nc1ccc2nn(-c3ccccc3)nc2c1)c1ccc(-c2cccc([N+](=O)[O-])c2)o1 | 1 | -1 | 5.1* | 0 | 0 | 12
CCOC(=O)C1=C(C)NC2=C(C(=O)C(C(=O)OCC)C(c3ccccc3OC)C2)C1c1cccs1 (stereo not given) | 4 | -4 | -1 | 0 | . | .
COc1ccc(Cc2nnc(SCC(=O)Nc3ccc(C)c([N+](=O)[O-])c3)o2)cc1 | 8 | 10 | 7.4* | 0 | 0 | -9
CCC(C)NC(=O)C1=CC(c2cccc(OC)c2)=NS(=O)(=O)N1C (stereo not given) | 5 | -4 | 5.2* | 0 | 0 | -8
Cc1onc(-c2ccccc2Cl)c1C(=O)N1CCN(c2ccc([N+](=O)[O-])cc2Cl)CC1C (stereo not given) | -9 | -5 | -1 | 0 | . | .
CCCCNC(=O)C(CC)Sc1nnc(-c2ccccc2)c(-c2ccccc2)n1 (stereo not given) | 1 | 8 | 5.5* | 0 | 0 | 6
CCOc1ccc(NC(=O)CSc2nc3ccc(N4CCCCC4)cc3c(=O)n2Cc2ccccc2)cc1 | 9 | -1 | 7.7* | 0 | 0 | 8
O=C1N=C(N2CCOCC2)S/C1=C\c1cccc2ccccc12 | -40 | 17 | 6.1* | 0 | 0 | -3
Cc1cc(S(=O)(=O)N2CCCC(CNC(=O)c3cc4ccccc4[nH]3)C2)c(C)s1 (stereo not given) | 0 | 9 | 6.2* | 0 | 0 | -2
CCOC(=O)N1CCN(C(=O)c2ccc(CN3CCC(Cc4ccccc4)CC3)cc2)CC1 | 4 | -8 | 4.9* | 0 | 1 | 15
O=C(CCn1nc(-c2ccccc2)c2ccccc2c1=O)NCc1ccccc1 | -7 | 3 | 18* | 0 | 1 | -1
COc1ccc(Cc2nnc(SCC(=O)Nc3ccccc3OC)n2-n2cccc2)cc1 | 17 | 3 | 11* | 0 | -1 | -18
CCc1cc(=O)[nH]c(N2CCN(CC(=O)NC3CC3)CC2)n1 | -9 | -5 | 0 | 0 | . | .
CC(C)n1cnc2c(Nc3ccccc3)nc(Nc3ccc(C(F)(F)F)cc3)nc21 | -8 | 9 | 1 | 0 | . | .
CCNS(=O)(=O)c1ccc(NC(=O)c2ccc([N+](=O)[O-])cc2)cc1 | 1 | 24 | 5.1* | 0 | 0 | 2
CCCN(CCC)C(=O)c1cc(-c2ccco2)[nH]n1 | -1 | -1 | 5.2* | 0 | 0 | -3
O=C(Nc1ccc(Br)cc1F)NC1CCCCC1 | -45 | -4 | 6.6* | 0 | 1 | 0
O=C1CSC(=O)N1C1CCCCC1NC(=O)C1(c2cccs2)CCCC1 (stereo not given) | 3 | -1 | 5.5* | 0 | -1 | -8
CN1CCC(N(C)CC(O)COCc2ccccc2F)CC1 (stereo not given) | 8 | 17 | 0 | 1 | . | .
O=C(COC(=O)c1cccnc1Nc1ccccc1F)c1ccc(Cl)s1 | 6 | 21 | -1 | 0 | . | .
O=C(O)c1ccc(-c2nc(-c3ccccc3)c(-c3ccc(C(=O)c4ccccc4)cc3)[nH]2)cc1 | 1 | 5 | 0 | 0 | . | .
O=C(CCCc1ccccc1)NCCOc1ccccc1 | -7 | 6 | 5.2* | 0 | 0 | -1
Cc1ccc(-c2cc(C(=O)N3CCOCC3)c3ccccc3n2)cc1 | -10 | -6 | -1 | 0 | . | .
CCc1ccccc1NC(=O)c1ccc(CN2CCc3ccccc3C2)cc1 | -1 | -10 | 0 | 0 | . | .
SMILES | TEAD-YAP block | MITF inh | GPR151 activ | FBW7 activator | GPR151 conf act | GPR119 ag
COc1ccc(CCNc2cc(C)nc(NC3CCC(O)CC3)n2)cc1 (stereo not given) | 18 | 0 | 6.8* | 0 | -1 | -9
COc1ccc(NC(=O)NNC(=O)CSc2nnc(-c3ccc(OC)c(OC)c3)n2-c2ccccc2)cc1 | 12 | 14 | 0 | 0 | . | .
CCC(=O)Nc1c(C(=O)Nc2ccc(C)c(C)c2)oc2ccccc12 | -52 | -9 | 1 | 0 | . | .
COC(=O)C1=C(C)NC(=O)CC1c1cccc(Oc2ccccc2)c1 (stereo not given) | 11 | 10 | 8.3* | 0 | 1 | -5
COc1ccc(Cl)cc1N(CC(=O)Nc1cccc(C(C)=O)c1)S(C)(=O)=O | 0 | 7 | 5.8* | 0 | 1 | -1
CSc1nc2ccccc2c(=O)n1C1CCCCC1 | -6 | 2 | 5.3* | 0 | 0 | 9
Cc1cc(=O)nc2c3ccccc3n(C(C)C(=O)N3CCN(c4ccc(Cl)cc4)CC3)n12 (stereo not given) | 5 | -8 | 1 | 0 | . | .
COc1cccc2cc3c(=O)n(-c4ccccc4)nc-3oc12 | 13 | 7 | 10* | 0 | 1 | 1
CCN(CC)CCOc1ccc2c(c1)C(=O)c1cc(OCCN(CC)CC)ccc1-2 | 50* | 8 | 15* | 0 | -1 | -3
CCOc1ccccc1Nc1nc(-c2c(C)nc3ncccn23)cs1 | 10 | -9 | 0 | 0 | . | .
COc1cc2nc(Nc3ccccn3)nc(Nc3ccc(Oc4ccccc4)cc3)c2cc1OC | -6 | -6 | -2 | 0 | . | .
CC(C)COC(=O)Nc1ccccc1I | 11 | 7 | -1 | 0 | . | .
O=[N+]([O-])c1cc([N+](=O)[O-])c2nonc2c1Nc1cccc(C(F)(F)F)c1 | 6 | 18 | 7.1* | 1 | 1 | -10
CN1C(=O)C(C)(C)c2cc(S(=O)(=O)N3CCN(c4ccccc4F)CC3)ccc21 | -9 | 1 | 5.1* | 0 | 0 | 5
COc1ccc(CNC(=O)CCCn2c(=O)[nH]c3ccccc3c2=O)cc1 | -3 | -9 | 7.0* | 0 | 0 | -2
Cc1ccc(Cn2ccnc2SCC(=O)Nc2ccccc2F)cc1 | 5 | -2 | 8.6* | 0 | 0 | -9
COC(=O)C1=CN(C(C)C)C=C(C(=O)OC)C1c1ccccc1Br | -9 | 3 | -1 | 2 | . | .
O=C(NCCCO)C(=O)NCC1OCCCN1S(=O)(=O)c1ccc(Cl)cc1 (stereo not given) | -9 | -3 | 9.5* | 0 | 0 | -6
Cc1cc(=O)n2nc(N3CCCC3C(=O)NCCCN3CCCCC3)sc2n1 (stereo not given) | -2 | 5 | 5.0* | 0 | 1 | -13
N/C(Cc1ccc([N+](=O)[O-])cc1)=N\OC(=O)c1cc(Cl)ccc1Cl | 5 | 8 | 0 | 0 | . | .
CCOc1c([N+](=O)[O-])c(=O)oc2ccc([N+](=O)[O-])cc12 | 1 | 5 | -3 | 0 | . | .
O=C(CN1C(=O)C2C3CCC(C3)C2C1=O)Nc1ccc(-c2ccccc2)cc1 (stereo not given) | 1 | 1 | -1 | 0 | . | .
